Measurements as given in PubChem BioAssay AID1159580 (chemical genetic matrix, 2015).
Values joined by “and” are separate entries in the source; they are usually repeats but may differ in a detail not shown here. Identical values can stand only once. The campaign covered roughly 5,500 compounds. About 2,000 (36%) were called active. Not shown: some 18% with an inconclusive outcome. No stated cut-off is given here; in the data, active means normalized growth mostly below about 0.91 (no sharp cut-off); inconclusive means no clear call, values can overlap the other calls; inactive means mostly above about 0.92. Some of the results follow.

Assay: chemical genetic growth profiling, strain panel (AID 1159580);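 further: tested at 20 µM; growth read once vehicle control cultures reached saturation at 30 °C; 1 = growth at the plate median or of vehicle wells; lower values mean less growth of the strain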
Settings: S. cerevisiae deletion strains, growth OD

Measured: normalized growth

O=c1[nH]c(=O)n(C2C[C@H](O)[C@@H](CO)O2)cc1C(F)(F)F (stereo partly specified)
inactive: locus YAL013W, strain DEP1, hits give low values 0.992 | locus YAL021C, strain ccr4, hits give low values 0.999 | locus YAL026C, strain drs2, hits give low values 0.973 | locus YAL030W, strain snc1, hits give low values 0.979 | locus YBL061C, strain skt5, hits give low values 0.974 | locus YBR009C, strain hhf1, hits give low values 0.981 | locus YBR021W, strain FUR4, hits give low values 0.968 | locus YBR023C, strain chs3, hits give low values 0.983 | locus YBR171W, strain sec66, hits give low values 0.965 | locus YBR229C, strain ROT2, hits give low values 0.986 | locus YBR231C, strain swc5, hits give low values 0.976 | locus YBR279W, strain paf1, hits give low values 0.98 | locus YCL011C, strain gbp2, hits give low values 0.954 | locus YCL016C, strain dcc1, hits give low values 0.972 | locus YCL029C, strain bik1, hits give low values 0.971 | locus YCL069W, strain vba3, hits give low values 0.994 | locus YCR088W, strain abp1, hits give low values 0.973 | locus YDL005C, strain med2, hits give low values 0.964 | locus YDL035C, strain GPR1, hits give low values 0.986 | locus YDL040C, strain nat1, hits give low values 0.976 | locus YDL074C, strain BRE1, hits give low values 0.97 | locus YDL101C, strain DUN1, hits give low values 0.987 | locus YDL134C, strain PPH21, hits give low values 1 | locus YDL185W, strain tfp1, hits give low values 0.962 | locus YDL192W, strain arf1, hits give low values 0.981 | locus YDR001C, strain nth1, hits give low values 0.947 | locus YDR069C, strain doa4, hits give low values 0.95 | locus YDR101C, strain arx1, hits give low values 0.981 | locus YDR137W, strain rgp1, hits give low values 0.901 | locus YDR150W, strain NUM1, hits give low values 0.996 | locus YDR159W, strain sac3, hits give low values 0.947 | locus YDR162C, strain NBP2, hits give low values 0.984 | locus YDR195W, strain ref2 0.922 | locus YDR297W, strain sur2, hits give low values 0.969 | locus YDR318W, strain mcm21, hits give low values 0.987 | locus YDR334W, strain swr1, hits give low values 0.964 | locus YDR335W, strain msn5, hits give low values 0.96 | locus YDR388W, hits give low values 0.975 | locus YDR392W, strain spt3, hits give low values 1 | locus YDR502C, strain sam2, hits give low values 0.979 | locus YEL003W, strain gim4, hits give low values 0.979 | locus YEL037C, strain rad23, hits give low values 0.984 | locus YEL061C, strain CIN8 (second series), hits give low values 0.952 | locus YEL061C, strain CIN8, hits give low values 0.995 | locus YER015W, strain faa2, hits give low values 0.972 | locus YER016W, strain bim1, hits give low values 0.978 | locus YER110C, hits give low values 0.966 | locus YER111C, strain swi4, hits give low values 0.976 | locus YER155C, strain BEM2 (second series), hits give low values 0.957 | locus YER155C, strain BEM2, hits give low values 0.984 | locus YER167W, strain BCK2, hits give low values 0.945 | locus YFR010W, strain ubp6, hits give low values 0.953 | locus YGL078C, strain dbp3, hits give low values 0.966 | locus YGL086W, strain mad1, hits give low values 0.979 | locus YGL167C, strain pmr1, hits give low values 0.968 | locus YGL173C, strain kem1, hits give low values 0.98 | locus YGL227W, strain vid30, hits give low values 0.946 | locus YGL240W, strain doc1, hits give low values 1 | locus YGL248W, strain PDE1, hits give low values 0.978 | locus YGL253W, strain hxk2, hits give low values 0.972 | locus YGR078C, strain PAC10, hits give low values 0.997 | locus YGR135W, strain pre9, hits give low values 0.969 | locus YGR229C, strain SMI1, hits give low values 0.963 | locus YGR252W, strain gcn5, hits give low values 0.971 | locus YHR013C, strain ard1, hits give low values 0.923 | locus YHR027C, strain rpn1, hits give low values 0.958 | locus YHR030C, strain SLT2, hits give low values 0.985 and 1.02 | locus YHR079C, strain IRE1 (second series), hits give low values 0.974 | locus YHR079C, strain IRE1, hits give low values 1.03 | locus YHR094C, strain hxt1, hits give low values 0.983 | locus YHR129C, strain ARP1, hits give low values 0.987 | locus YHR142W, strain chs7, hits give low values 0.922 | locus YHR200W, strain rpn10, hits give low values 0.985 | locus YIL066C, strain RNR3, hits give low values 0.986 | locus YIL073C, strain SPO22, hits give low values 0.967 | locus YIL125W, strain kgd1, hits give low values 0.968 | locus YIR030C, strain dcg1, hits give low values 0.969 | locus YJL092W, strain hpr5, hits give low values 0.962 | locus YJL095W, strain BCK1 (second series), hits give low values 0.962 | locus YJL095W, strain BCK1, hits give low values 0.969 and 1.01 | locus YJL115W, strain asf1, hits give low values 0.928 | locus YJL129C, strain trk1, hits give low values 0.916 | locus YJL134W, strain LCB3, hits give low values 0.987 | locus YJL154C, strain vps35, hits give low values 0.975 | locus YJL164C, strain tpk1, hits give low values 0.968 | locus YJL166W, strain qcr8, hits give low values 0.953 | locus YJL168C, strain set2, hits give low values 0.987 | locus YJL187C, strain SWE1 (second series), hits give low values 0.982 | locus YJR043C, strain POL32, hits give low values 0.973 | locus YJR066W, strain TOR1, hits give low values 0.963 | locus YJR075W, strain HOC1, hits give low values 0.991
